The structures appear in SMILES notation. The panel holds about 83,000 compounds, 20% with a hit somewhere; the sample as a whole holds those more often.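 Negative percent growth values reflect cell death: -40 means 40% of the cells present at the start died, and -100 means all died.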 Unmarked numbers belong to inactive results. Active and inactive are the calls of the source. How the source made its calls: active means growth percent below 10; inactive means the rest.

Common to all, as to assay: NCI-60 one-dose screen, 48 h (100 = growth as untreated, 0 = no growth, -100 = all killed)
Conditions in all cases: 10 µM unless noted

The subject of assay [1] is MOLT-4 leukemia.
In assay [2] the test system is SR leukemia.
For assay [3], the system named is RPMI-8226 leukemia.
The test system of assay [4] is OVCAR-8 ovarian.
The subject of assay [5] is OVCAR-5 ovarian.
In assay [6] the test system is OVCAR-4 ovarian.
Assay [7] has as its system SK-OV-3 ovarian.
The test system of assay [8] is IGROV1 ovarian.
In assay [9] the test system is OVCAR-3 ovarian.
Assay [10] concerns HS 578T breast.
In assay [11] the test system is NCI/ADR-RES ovarian.
Assay [12] relates to T-47D breast.
In assay [13] the test system is BT-549 breast.
Assay [14] concerns MDA-MB-435 melanoma.
Assay [15] concerns SW-620 colon.
In assay [16] the test system is MCF7 breast.
Assay [17] deals with HCT-116 colon.
Assay [18] has as its system HCC-2998 colon.
For assay [19], the system named is KM12 colon.

For `COc1ccc(S(=O)(=O)Nc2c(/C=C\c3cc(OC)c(OC)c(OC)c3)ccc(OC)c2O)cc1OC`, the growth is 16.8% in assay [1]; 15.9% in assay [2]; 25.4% in assay [3]; 20.3% in assay [4]; 33.7% in [5]; 43% in assay [6]. Further, the growth in [7] was 9.89% (active); in [8] it was 23.9%; in [9], -20.9% (active); in [10] it was 16.3%; in assay [11] it was 2.42% (active); in assay [12], 100%. Further, the growth in [13] was 20.7%; in [14], -52% (active); in [15] it was 22.6%; in assay [16] it was 15.7%; in [17], 12.6%; in assay [18], 22.6%. For the same compound, the growth in assay [19] was 4.9% (active).
Turning to `CCC(CC)CC1(C)CC2(C)CCOC2OO1` (stereo not drawn), the growth was 113% in assay [1]; 113% in assay [2]; 103% in [3]; 102% in [4]; 113% in [5]; 95.4% in [6]. Moreover, the growth was 111% in assay [7]; 114% in assay [8]; 115% in assay [9]; 92.6% in assay [10]; 104% in assay [11]; 97.8% in assay [12]. Also, the growth in assay [13] is 112%; in assay [14], 109%; in assay [15], 104%; in assay [16], 104%; in [17], 108%; in [18] it was 93.4%. Besides, the growth in [19] was 111%.
As for `O=[N+]([O-])c1cc(I)cc([N+](=O)[O-])c1`, the growth in assay [1] was 97.1%; in assay [2], 104%; in [3] it was 101%; in assay [4], 108%; in [5], 119%; in [6], 79.4%. For the same compound, the growth in [7] was 125%; in assay [8] it was 108%; in assay [9], 107%; in assay [10] it was 122%; in [11], 96.6%; in [12], 95.8%. For the same compound, the growth in [13] is 101%; in assay [14], 101%; in [15], 106%; in assay [16] it was 80.7%; in assay [17], 94.8%; in assay [18], 104%. The growth in [19] is 102%.
Take `CC(=O)O[C@H]1C(=O)[C@@]2(C)[C@H]([C@H](OC(=O)c3ccccc3)[C@]3(O)C[C@H](OC(=O)[C@H](OC(=O)OCC4COC(C)(C)O4)[C@@H](NC(=O)c4ccccc4)c4ccccc4)C(C)=C1C3(C)C)[C@]1(OC(C)=O)CO[C@@H]1C[C@@H]2O` (stereo partly drawn): the growth in assay [1] is 35.8%; in [2], 35.7%; in assay [3], 13%; in assay [4], 39.3%; in assay [5] it was 20.8%; in assay [6], 79%. Besides, the growth in assay [7] was 48.5%; in assay [8], 35.3%; in [9], 15%; in [10], 30.5%; in assay [11] it was 91.4%; in assay [12], 40.7%. The growth was 38.2% in assay [13]; -49.6% (active) in [14]; 38.7% in assay [15]; 18.9% in [16]; 19.2% in assay [17]; 39.9% in assay [18]. In addition, the growth in [19] was 18.7%.
For `CCCC(=O)O[C@@H]1C[C@H]2C[C@@H](O[C@@H]3O[C@@H](C)[C@@H](O)[C@@H](O)[C@H]3OC)C[C@@H](C[C@@H](C)/C=C/C=C\C[C@@H]3O[C@@H](C[C@@H]3C)[C@@H](O)C[C@H]3C[C@@]1(O)C(=O)O3)O2`, the growth in [1] is 37.5%; in [2] it was 85.9%; in assay [3], 27.3%; in assay [4], 41.1%; in assay [5], 74.5%; in [6] it was 25.4%. The growth in assay [7] was 52.4%; in assay [8], 70.1%; in assay [9], 59.8%; in assay [10], 96.7%; in assay [11] it was 67.6%; in [12], 17.4%. Moreover, the growth in assay [13] was 46.9%; in assay [14], 59.1%; in assay [15], 87.4%; in assay [16] it was 25.7%; in assay [17] it was 56.3%; in assay [18], 59.4%. The growth in assay [19] is 65.3%.
`Cn1cc(-c2csc(-c3cn(CCN4CCOCC4)c4ccc(F)cc34)n2)c2cccnc21`: the growth in assay [1] is 4.03% (active); in assay [2], 33.7%; in assay [3], 0.0619% (active); in assay [4], 4.93% (active); in assay [5] it was 75.3%; in [6], 30.5%. In addition, the growth in [7] is 78.7%; in [8] it was 21%; in assay [9], 32.3%; in assay [10] it was 60.4%; in assay [11], 5.84% (active); in assay [12] it was -17.7% (active). In addition, the growth in assay [13] was 10.8%; in assay [14] it was 32.2%; in assay [15], 44.9%; in assay [16], 8.93% (active); in assay [17] it was 36.9%; in assay [18] it was 86.7%. Besides, the growth in assay [19] was 22.3%.
In the case of `COC(=O)[C@@H](C)C[C@H](Cc1ccccc1)NC(=O)c1csc([C@@H](C[C@H](C(C)C)N(C)C(=O)[C@@H](NC(=O)C23CC(NC(C)=O)(C2)C3)C2CC2)OC(C)=O)n1`, the growth was 57.4% in [1]; 29.1% in assay [2]; 12% in [3]; 69.1% in assay [4]; 103% in assay [5]; 77.7% in assay [6]. Besides, the growth in [7] was 78.9%; in assay [8], 49.4%; in assay [9], -7.77% (active); in assay [10], 7.48% (active); in assay [11], 97.8%; in assay [12] it was 62.7%. Further, the growth is 51.5% in [13]; -16.5% (active) in assay [14]; 41.3% in assay [15]; 18.9% in assay [16]; 20.6% in assay [17]; 49.3% in assay [18]. Besides, in [19], the growth is 28%.

Source of the values: PubChem BioAssay (NCI).
